# Compounds with a hit are over-represented: about 0.5% of the library has one in this group of screens.
# phage Ecoli inh: growth loss of phage-infected E. coli, primary screen, RecBCD inhibitor project, absorbance, with phage, HTS; inhibition, % at 11.9 µM; actives 0.26% (n = 360,000); AID 651602, 2012; in the data active = inhibition above about 11%
# E coli growth-1: E. coli V3065 growth inhibition, primary screen, counter-screen for AddAB inhibitor project, absorbance, OD600; 18 h; inhibition, % at 11.9 µM; AID 449728, 2010; actives 0.27% (n = 330,000);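 active = inhibition above the campaign's mean inhibition across all tested compounds plus 3 SD, cut at about 9.9% in these data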;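 also: uninfected addAB+ strain grown without phage in ampicillin broth; 0% = DMSO wells and 100% = ciprofloxacin 0.95 µg/ml wells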
# AddAB inh: growth inhibition of E. coli expressing H. pylori AddAB, primary screen, AddAB inhibitor project, absorbance | AID 435030, 2010 | inhibition, % at 11.9 µM | actives 0.29% (n = 330,000); in the data active = inhibition above about 12%;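 also: 0% = vehicle wells of infected cells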
# Tat transport: E. coli Tat export inhibitors, primary screen, MC4100, TorA-mCherry reporter, fluorescence, single point; actives 0.036% (n = 340,000); inhibition, % at 10 µM;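 active = mean replicate inhibition at least 50% and at least half of replicates individually reaching 50%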;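 also: exported cargo escapes ClpAP degradation while cytoplasmic cargo is degraded and loses fluorescence; 0% = median of neutral control wells and 100% = median of NaSCN control wells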
# E coli growth-2: E. coli growth inhibition, primary screen, OD600; Escherichia coli growth, 23 h; hits give low values; OD600 absorbance (concentration not given with the values); actives 0.21% (n = 330,000); AID 1053175, 2014;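 active = OD600 absorbance below the run mean of sample wells minus 3.6 SD, in any replicate, cut at about 0.56 in these data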
# AddAB conf: growth loss of phage-infected E. coli expressing H. pylori AddAB, confirmation, AddAB inhibitor project, absorbance, E. coli V3065, T4 phage, triplicate; shares compounds with AddAB inh; OD; T4 phage with gene 2 nonsense mutations; inhibition, % at 11.9 µM; actives 64% (n = 880); AID 488942, 2010;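 active = mean inhibition above a set limit taken from the earlier primary screen, cut at about 13% in these data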;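 also: higher means less bacterial growth since AddAB block lets phage replicate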
# RecBCD counter: growth loss of RecBCD+ E. coli with mutant T4 phage, counter-screen for AddAB inhibitor project, absorbance, V66 E. coli; shares compounds with AddAB inh; OD growth; inhibition, % at 11.9 µM; actives 73% (n = 880); AID 488955, 2010;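 active = mean inhibition above the mean of solvent-only control wells plus 3 SD, cut at about 4% in these data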;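 also: optical density read after an 18 h incubation at 37 °C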
# Bact viability: bacterial viability inhibition counter-screen, confirmation, counter-screen for AddAB inhibitor project, absorbance | absorbance (AddAB counterscreen) | inhibition, % at 11.9 µM | actives 35% (n = 880) | shares compounds with AddAB inh; in the data active = inhibition above about 25%
# * = called active by the depositor; ? = inconclusive; nt = not tested or not shown.
SMILES,phage Ecoli inh,E coli growth-1,AddAB inh,Tat transport,E coli growth-2,AddAB conf,RecBCD counter,Bact viability
O=C(COC(=O)COc1ccccc1)Nc1ncc([N+](=O)[O-])s1,2.0,7.2,13.0*,-9.8,0.59,33.4*,5.7*,14.6
Cc1ccc(N2CC(NS(=O)(=O)c3cccs3)CC2=O)cc1 (stereo not given),4.3,98.1*,98.3*,-1.3,0.634,0.1,2.1,2.7
O=C(Nc1ccc([N+](=O)[O-])cc1)c1cccc(S(=O)(=O)Nc2cccnc2)c1,3.3,-1.2,1.2,-7.2,nt,nt,nt,nt
CC(=NNC(=O)c1nnn(-c2nonc2N)c1-c1ccc2c(c1)OCO2)c1cccs1,nt,nt,nt,nt,0.646,nt,nt,nt
Cc1cc(N/N=C/c2ccc([N+](=O)[O-])o2)nc2ccccc12,7.1,32.4*,49.6*,-0.8,nt,43.2*,4.9*,12.9
Cn1c(/C=C/c2ccc([N+](=O)[O-])o2)nc2ccccc2c1=O,nt,79.1*,62.8*,-2.4,0.442*,99.2*,28.9*,100.0*
O=C(N/N=C/c1cc([N+](=O)[O-])ccc1O)c1cccc2cc[nH]c12,4.8,10.2*,14.2*,-2.9,nt,2.8,7.0*,-1.3
O=S(=O)(Nc1cccc2ncccc12)c1cccs1,nt,4.4,17.9*,2.2,0.678,6.8,5.2*,0.4
CN(C)c1ccnc(-n2cccc2C=NOCc2ccccc2)c1C#N,nt,nt,nt,nt,0.763,nt,nt,nt
CCCNC(=O)c1ccc2c(=O)c(O)c(-c3ccc(OC)cc3)[nH]c2c1,nt,16.4*,18.1*,-4.5,0.726,10.9,12.7*,13.9
Cn1c(=O)c2c(nc(CN3CCC(C(N)=O)CC3)n2Cc2c(F)cccc2Cl)n(C)c1=O,3.5,-4.4,-0.8,-5.9,0.716,nt,nt,nt
CCOc1ccc(NC(=O)Nc2cc(OCC(F)(F)F)cc(OCC(F)(F)F)c2)cc1,2.0,-1.4,2.0,7.0,0.699,nt,nt,nt
O=C(N/N=C/c1ccc([N+](=O)[O-])o1)C1CCCC1,8.3,9.2,12.4*,-5.0,nt,73.9*,5.0*,13.3
O=C(Nc1nc(-c2cccs2)c(C(=O)C(F)(F)F)s1)c1ccco1,6.1,95.9*,98.7*,1.4,0.672,-3.2,-0.1,-1.3
C/C(C=NNC(=O)c1ccccn1)=C\c1ccco1,nt,nt,nt,nt,0.655,nt,nt,nt
COc1ccc(N2C(=O)C3CCCN3C2c2cccc(OC)c2OC)cc1 (stereo not given),1.4,3.6,14.3*,-12.8,0.69,0.7,0.6,-2.2
Cc1ccc(S(=O)(=O)CCC(=O)Nc2ccc(S(=O)(=O)N(C)C)cc2)cc1,nt,95.6*,96.7*,nt,0.64,-4.8,0.5,-2.2
CNS(=O)(=O)c1ccc(NC(=O)Nc2cccc(F)c2)cc1,5.3,7.4,9.8,-7.1,0.511*,nt,nt,nt
O=C1C=C(c2ccc(C(=O)O)cc2)CC(c2ccc(Cl)cc2)C1 (stereo not given),nt,nt,nt,nt,0.674,nt,nt,nt
CC1CCN(c2ccc(/C=N\Nc3nncn3N)cc2[N+](=O)[O-])CC1,2.9,5.1,14.5*,-8.9,nt,-1.8,0.2,-4.9
Cc1ccccc1-c1nc(CN2CCC(C(=O)O)CC2)c(C)o1,1.4,5.6,20.4*,?,0.705,3.5,0.9,-2.5
CC(C)(C)OC(=O)NN=Cc1ccc(N2CCOCC2)s1,nt,nt,nt,nt,0.669,nt,nt,nt
Oc1ccc(CN2CCN(Cc3ccccc3)CC2)c2cccnc12,6.3,2.9,3.2,7.1,0.687,nt,nt,nt

# Screening results: PubChem BioAssay, several laboratories
